Data reported in PubChem BioAssay AID778 (Sanford-Burnham Center for Chemical Genomics, 2007).
Among all 96,000 compounds or so, about 20,000 (21%) were called active.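 The calls were made as follows: active = CYP2C19 inhibition above a set limit at 5 µM in the primary screen (cut at about 50% in these data); inactive = the rest.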 These entries were drawn from the full list.

Target: Cytochrome P450 2C19 (Homo sapiens) (UniProt P33261)
Experiment: blockers of cytochrome P450 2C19 activity – biochemical, luminescence, ADME assay, primary screen (AID 778);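 also: plate controls were negative control wells for no effect and 2.5 mM tranylcypromine positive control for full effect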
Conditions: CYP2C19 Supersomes, luciferin-H EGE luminescence, 30 min; at 5 µM; active compounds read high

Chain of Cytochrome P450 2C19 (Homo sapiens) (P33261 whole entry, looked up): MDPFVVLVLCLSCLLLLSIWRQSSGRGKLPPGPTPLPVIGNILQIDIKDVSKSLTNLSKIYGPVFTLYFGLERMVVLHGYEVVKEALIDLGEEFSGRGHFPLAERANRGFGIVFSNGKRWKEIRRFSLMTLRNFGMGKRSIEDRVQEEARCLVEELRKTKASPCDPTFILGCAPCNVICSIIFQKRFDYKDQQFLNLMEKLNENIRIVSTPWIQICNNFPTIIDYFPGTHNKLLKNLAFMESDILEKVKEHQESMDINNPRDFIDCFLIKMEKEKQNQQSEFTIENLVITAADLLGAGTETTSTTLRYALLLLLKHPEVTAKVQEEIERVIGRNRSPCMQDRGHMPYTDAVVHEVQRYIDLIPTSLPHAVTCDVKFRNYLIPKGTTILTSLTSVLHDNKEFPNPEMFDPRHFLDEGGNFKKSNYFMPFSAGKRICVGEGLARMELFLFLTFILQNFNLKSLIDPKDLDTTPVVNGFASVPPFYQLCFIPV

inhibition, active:
CCC(C)NC(=O)CCCc1ccccc1 (stereo unspecified) 58.1%
CC(=O)c1cnc(SCCN2C(=O)c3ccccc3C2=O)nc1C 57.8%
Cn1c(=NC(=O)CSCC(=O)N2CCCCC2)sc2ccccc21 73.6%
CSc1ccc(S(=O)(=O)NC2CCCCC2)cc1 88.8%
Cc1cc2[nH]ncc2cc1NC(=S)NC(=O)c1ccccc1 99.2%
COc1cccc(Oc2ccc(N)cc2)c1 64.1%
CC1(C)SC2c3ccccc3C(=O)N2[C@@H]1C(=O)NCc1ccco1 (stereo partly specified) 62.8%
CC1CCCN(c2ccc(C(=O)NCCc3ccccc3)cn2)C1 (stereo unspecified) 60.7%
COc1ccccc1N(C(=O)Cn1nnc2ccccc21)C(C(=O)NCc1ccco1)c1ccc(C)o1 (stereo unspecified) 68%
CCC(=O)N1CCN=C1SCc1ccc(F)cc1 78.7%
S=C(NCc1cccs1)Nc1ccc(Cl)cc1 89.7%
COc1ccc(-c2cc(C(=O)n3cnc4ccccc43)c3ccccc3n2)cc1 74.8%
O=S(=O)(NCc1ccccn1)c1ccc(Br)s1 61.6%
S=c1[nH]nc(CSCc2ccc(Cl)cc2Cl)n1-c1ccccc1 64.8%

inhibition, inactive:
N=c1c2c3c(sc2ncn1N)CCCCC3 -16%
O=C(Nc1ccccc1C(=O)N1CCOCC1)C1CCC(=O)N1C1CCCC1 (stereo unspecified) -12.6%
COc1ccc(OC)c(-n2cc3c(=O)n(C)c(=O)n(C)c3c2)c1 38.6%
CSc1nnc(CNC(=O)c2ccccc2)n1-c1ccc(F)cc1 -4.4%
CCc1nnc(NC(=O)c2ccc(S(=O)(=O)NC3CCCCC3)cc2)s1 14.5%
CCC(=O)Nc1cccc(NC(=O)CSc2nnnn2C2CCCC2)c1 36.1%
O=C(c1cc(-c2cccs2)on1)N1CCCCC1 14.3%
CCCc1nnc(NC(=O)CN2C(=O)c3ccccc3S2(=O)=O)s1 -6.6%
O=S(=O)(c1ccc2ccccc2c1)N1CCN(S(=O)(=O)N2CCOCC2)CC1 20.2%
Cc1ccc(CNC(=O)CCNS(=O)(=O)c2cccc3nonc23)cc1 15.9%
C=CCn1c(N)c(C(=O)OCC(C)C)c2nc3ccccc3nc21 18.5%
O=C(Nc1cc2ccccc2oc1=O)C1CCCCC1 0.3%
Cc1ccc(C(=O)NC2CC(C)(C)NC(C)(C)C2)c(C)c1 -14.1%
O=C(c1ccc(O)cc1)c1ccc(C(=O)O)c(C(=O)O)c1 -0.1%
CCCCNc1ccc(C(=O)Nc2cccc(C)n2)cc1[N+](=O)[O-] -3%
O=C(O)c1ccc(COc2c(F)c(F)cc(F)c2F)o1 -3.2%
COc1ccccc1-c1nnc(SCC(=O)N2CC(C)CC(C)C2)o1 (stereo unspecified) 49.2%
CN1CCN(Cc2c(O)ccc3c2oc(=O)c2ccccc23)CC1 -0.1%
O=c1c2cc3c(=O)n(CC4CCCO4)c(=O)c3cc2c(=O)n1CC1CCCO1 (stereo unspecified) 0.8%
O=C(CCn1c(=S)[nH]c2ccccc2c1=O)NCCCN1CCCC1=O 5.4%
CCOC(=O)N1CCN(C(=O)CN(C2CCCCC2)S(C)(=O)=O)CC1 -5.6%
O=C(CCC(=O)OCc1cccc(C(=O)Oc2ccccc2)c1)Nc1cccc2ccccc12 3.8%
Cc1nc(C)c(-c2csc(NCCc3ccccc3)n2)s1 39.4%
Cc1nc([N+](=O)[O-])nn1C12CC3CC(CC(Br)(C3)C1)C2 15.2%
COC(=O)c1sccc1NC(=O)CCC1CCCC1 -0.5%
COc1ccc(CC(=O)n2nc(-c3cccnc3)nc2N)cc1 22.6%
O=C(Nc1cccc2ccccc12)N1CCN(Cc2ccc3c(c2)OCO3)CC1 35.2%
O=C(Nc1ccc2oc(-c3ccc4ccccc4c3)nc2c1)c1cccs1 -16.3%
Cn1c(SCC(=O)c2cccs2)nnc1-c1ccco1 42.3%
CCOc1ccc(NC(=O)CCC(=O)n2nc(C)cc2C)cc1 -8.5%
O=C(Nc1nnc(-c2ccc(Cl)cc2)o1)c1ccccc1Br 6.2%
Cc1cc2ccccc2n1CCNC(=O)COc1ccc2ccccc2c1 14.5%
c1ccc2c(CNn3cnnc3)cccc2c1 26.1%
CCOC(=O)Cn1c(SC)nc2sc3c(c2c1=O)CC(C)(C)OC3 8.2%
CCOC(=O)c1c(N)sc(C(C)=O)c1C 22.5%
CC1=C(C(N)=O)C(c2sccc2C)n2nnnc2N1 (stereo unspecified) 7.6%
O=C(O)c1ccc(NS(=O)(=O)c2cccc3nsnc23)cc1 2%
OCCNc1nc2ccccc2[nH]1 -4.7%
O=c1oc2c(Cl)cc(Cl)cc2cc1-c1nnc(Nc2ccccc2F)s1 -3.7%
N#C/C(=C(\O)CCl)c1nnc2n1CCCCC2 3.5%
CC(=O)Nc1ccc(S(=O)(=O)N2CCC(N(C)CCC(C)C)CC2)cc1 2.5%
Cc1cccc(NC(=O)c2ccc(OCC(=O)NCc3ccccc3)cc2)c1C -8%
CCOC(=O)C1CN(S(=O)(=O)c2ccc(F)cc2)C1 43.8%
Cc1ccc(NC(=S)N/N=C2/CCCc3c(C)cc(C)cc32)cc1 -4.5%
O=C(O)CSC(NC(=O)c1cccnc1)(C(F)(F)F)C(F)(F)F -13.3%
CCOc1ccccc1-n1c(SCC(=O)N2CCCC2)nnc1-c1ccoc1C 2%
C=CCOc1ccc(Cl)cc1CNCCCN1CCOCC1 5.8%
CCOC(=O)C1Sc2[nH]c(=O)sc2C(c2ccc(Cl)cc2)C1C(=O)OCC (stereo unspecified) 24.6%
Cc1cccc(NC(=O)Nc2cccc(Oc3c(F)c(F)c(F)c(F)c3F)c2)c1 0.7%
Cc1ccc2c(c1)C(O)(CC(=O)c1cccnc1)C(=O)N2 (stereo unspecified) 10.2%
NC(=NC(=O)c1ccccc1)C1=C(O)CCC1=O -8%
COc1ccc2c(c1OC)C(=O)OC2Nc1nc(-c2ccccc2)cs1 (stereo unspecified) 12%
